Among all 330,000 compounds or so, about 1,300 (0.39%) were called active. Only a selection was taken, and actives are over-represented in it overall. A number with no mark means an inactive call.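 The calls were made as follows: active = inhibition of 50% or more; inactive = inhibition below 50%.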

The test can be described thus: NALP3 inflammasome inhibitors in reconstituted yeast, primary screen, luminescence, uHTS (AID 2825).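 Also: plate controls were induced DMSO wells for no effect and uninduced yeast grown without galactose for full effect.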 The conditions noted are these: Yeast reconstituted NLRP3/ASC/caspase-1, beta-gal luminescence, 24 h; at 10 µM; active compounds read high.
On to `OCCC1CN(Cc2cnc(-c3ccccc3)s2)CCN1CCc1ccccc1` (stereo not drawn), for which the inhibition was 1.33%.

On to `Cc1ccc(-c2nn(C(C)(C)C)c3ncnc(N)c23)cc1`, for which the inhibition was 90.7% (active).

As to `CN(C)CCCNC(=O)/C=C/c1ccc(OCc2c(F)cccc2Cl)cc1`, the inhibition is 20.8%. As for `Cc1ccc(C)c(N2CCN(C(=O)Cn3ncn4cccc4c3=O)CC2)c1`, the figure is -5.29%. As for `NC(=O)N1CCCC1C(=O)Nc1ccc(Cl)c(Cl)c1` (stereo not drawn), the figure is -1.49%; as for `Cn1c(=NC(=O)c2ccco2)sc2cccc(F)c21`, 51% (active). Turning to `O=C(c1ccc(S(=O)(=O)N2CCCC2)cc1)N1CCN(c2ccccc2F)CC1`, the inhibition was 11.6%. Under `O=C(Cc1ccc(S(=O)(=O)N2CCCC2)s1)NC1CCCCCC1` stands 7.38%; under `Cc1cc(NC(=O)CN2C(=O)NC(C)(CCc3ccccc3)C2=O)no1` (stereo not drawn), -3.27%; under `CCN(CC)C(=O)CSc1ncnc2c1cnn2-c1ccccc1`, 35.5%.

As for `CCOc1ccc(OCC)c(-c2c(=O)n(OCc3ccc(Cl)cc3)c3ccccc3[n+]2[O-])c1`, the inhibition was 3.29%. Turning to `CCc1ccc(-c2nnn(Cc3nc4ccccc4s3)n2)cc1`, the inhibition is 31.8%. As to `CCc1cc(-c2n[nH]c(=S)n2CC(C)C)cs1`, the inhibition is 29.7%. As for `O=[N+]([O-])c1c(NCCO)cc(Sc2nc3ccccc3s2)c2nonc12`, the figure is 55.2% (active). Under `Cc1snc(SCc2c(F)cccc2Cl)c1C#N` stands 18.9%. As for `O=C(N/N=C/c1cccc([N+](=O)[O-])c1)C1CC(=O)N(c2ccc(Br)cc2)C1` (stereo not drawn), the figure is 4.22%; as for `CC(OC(=O)c1cc2ccccc2[nH]1)C(=O)N(C)c1ccccc1` (stereo not drawn), -0.144%. For `COc1cc(CNCc2ccc3c(c2)OCO3)c([N+](=O)[O-])cc1OC`, the inhibition was 20.4%. Regarding `CC(=O)NC(CC(=O)Nc1ccc(S(=O)(=O)N2CCOCC2)cc1)c1ccccc1` (stereo not drawn), the inhibition is 8.22%. Under `CC1CCN(c2oc(-c3ccccc3F)nc2C#N)CC1` stands 26.9%; under `COc1cc(NC(=O)CN2C(=O)NC(C)(c3ccc(OC(F)F)cc3)C2=O)cc(OC)c1OC` (stereo not drawn), 11.2%. As for `Cc1cccc(NC(=S)NC(=O)c2ccc(Br)o2)c1`, the figure is 57.6% (active); as for `CN(C)S(=O)(=O)Oc1ccccc1C(=O)Nc1ccccc1Cl`, -4.11%; as for `COc1cc(OC)cc(-c2cc3nc(C4CCN(C(=O)OC(C)(C)C)CC4)cc(=O)n3[nH]2)c1`, 18.1%. In the case of `O=[N+]([O-])/C=C/c1ccc2c(ccn2Cc2ccccc2)c1`, the inhibition is 92.3% (active).

As to `COc1ccc(CNC(=O)COC(=O)/C=C/c2ccc(S(=O)(=O)N3CCOCC3)cc2)cc1`, the inhibition is -4.76%. As for `COc1ccccc1C(=O)Nc1ccc(NC(=O)c2ccco2)c(C)c1`, the figure is 50.8% (active). As for `CC(C)C[C@H](NC(=O)NCCc1ccc(Cl)cc1)C(=O)O`, the figure is 2.68%; as for `COCCN1CCn2c(nc3cc(NS(C)(=O)=O)ccc32)C1`, 10.9%. As for `CCOC(=O)c1c(C)[nH]c(C(=O)COc2ccc3c(c2)OCO3)c1C`, the figure is 79.9% (active); as for `Cc1ccccc1N1CCN(C2CCCN(C(=O)c3ocnc3C)C2)CC1` (stereo not drawn), 25.2%.

On to `Cc1cc(C)nc(N/N=C/c2c(CO)cnc(C)c2O)n1`, for which the inhibition was 15.2%. As for `COc1ccc(NS(=O)(=O)c2cc3c(cc2C)N(C(C)=O)CCO3)cc1`, the figure is 25.6%; as for `O=C(COC(=O)c1ccccc1SCC(=O)N1CCCC1)Nc1ccccc1OC(F)F`, 19.4%; as for `CC(=NCc1ccc2c(c1)OCO2)C1=C(O)c2ccccc2C1=O`, 57.8% (active). On to `Cc1nc2nc(CSc3nc4ccccc4s3)cc(=O)n2[nH]1`, for which the inhibition was 1.14%. Take `CCn1c(=O)c(C(=O)NCc2ccc3c(c2)OCO3)c(O)c2ccccc21`: the inhibition is 17.1%. For `O=C(c1ccco1)N1CCN(C(=O)c2cc(-c3ccccc3F)no2)CC1`, the inhibition is -3.69%. As for `Cn1c2ccccc2c2c(C(=O)N3CCN(c4ccc(F)cc4)CC3)cn(C3CCCC3)c(=O)c21`, the figure is 15.6%. For `CC(=O)[C@@]12O[C@@H]1C[C@H]1[C@@H]3CC[C@H]4C[C@@H](O)CC[C@]4(C)[C@H]3CC[C@@]12C`, the inhibition is 58.4% (active). As for `CC(=O)O[C@H]1CC[C@@]2(C)[C@@H](CC[C@@H]3[C@@H]2CC[C@]2(C)[C@@H](C(C)(C)O)C[C@@H]32)C1`, the figure is 32.9%; as for `CC(=O)C12CC(C)=C(C)CC1CC1C3CCC4=CC(=O)CCC4(C)C3CCC12C` (stereo not drawn), -1.41%; as for `CCOc1ccc(N2C(=O)CSC2=NC#N)cc1`, 11.9%. Under `O=C(CSc1ncnc2c1oc1ccccc12)NC1CCCC1` stands 52% (active). As for `CCCSc1nc2sc3c(c2c(=O)n1-c1ccc(OC)cc1)CCN(C)C3`, the figure is 18.1%; as for `CC(C)c1ccc(N2CC(C(=O)Nc3nccs3)CC2=O)cc1` (stereo not drawn), 9.7%. Take `O=C1C=CN2CCCC2CC1` (stereo not drawn): the inhibition is -5.59%. Turning to `CCOC(=O)C1=C(C)NC(C)=C(C(=O)OCC)C1C1=COCCO1`, the inhibition was 22.7%. Turning to `O=C(OCc1cc2ccccc2[nH]c1=O)c1cccnc1`, the inhibition is 11.2%. Under `Cc1cc(C(=O)COc2ccc(Br)cc2F)c(C)n1C1CC1` stands 58.4% (active); under `O=C(COC(=O)c1cc[n+]([O-])cc1)Nc1ccc(Cl)c(C(F)(F)F)c1`, -2.4%. Under `O=S(=O)(N1CCOCC1)N1CCN(c2ccccc2F)CC1` stands 7.74%; under `COCCNC(=S)N1CCN(C)CC1`, 5.02%.
